ssDAF-12 act – S. stercoralis DAF-12 nuclear receptor activators, primary screen, cell-based, luminescence, HEK293, GRIP1 co-expression, lit1-tk-luc; Nuclear hormone receptor DAF-12 (Strongyloides stercoralis); HEK293 ssDAF-12/GRIP1 lit1-tk-luc reporter; % of 3 µM dafachronic acid response; activation, % at 6.8 µM; 1% of 370,000 active; AID 652126, 2013;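 active = activation above the mean over all tested compounds plus 3 SD, cut at about 0.9% in these data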;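 note: 0% = DMSO-only wells and 100% = 3 µM delta7-dafachronic acid wells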
DAX1 inh-1 – DAX1 (NR0B1) inhibitors on StAR promoter, primary screen, cell-based, luminescence, SF-1 (NR5A1), full-length DAX-1 | HEK293T StAR-luciferase reporter, SF-1/DAX-1 repression relief | inhibition, % at 6.8 µM | 1.1% of 370,000 active | AID 652010, 2013;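 active = inhibition above the mean over all tested compounds plus 3 SD, cut at about 3.6% in these data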;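 note: 0% = DAX-1 cells with DMSO and 100% = cells lacking DAX-1 with DMSO; higher inhibition means more luminescence from relief of DAX-1 repression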
hgDAF12 agonist – H. glycines DAF-12 receptor agonists, primary screen, cell-based, luminescence, HEK293, GAL4 fusion, UAS-luciferase; Nuclear hormone receptor DAF-12 (Heterodera glycines), GAL4 fusion; HEK293 GAL4-hgDAF12 UAS-luciferase reporter, agonist luminescence; normalized to butyrate control; activation, % at 6.8 µM; 1.8% of 370,000 active; AID 687014, 2013;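 active = activation above a cutoff set at the mean of all screened compounds plus 3 SD, cut at about 10% in these data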;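 note: 0% = DMSO wells and 100% = sodium butyrate wells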
hcDAF-12 act – H. contortus DAF-12 nuclear receptor activators, primary screen, cell-based, luminescence, HEK293, lit1-tk-luc reporter; HEK293 hcDAF-12 lit1-tk-luc reporter; 0% DMSO, 100% Δ7-dafachronic acid; 1.4% of 370,000 active; activation, % at 6.8 µM;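 active = activation above the mean of all tested compounds plus 3 SD, cut at about 5.5% in these data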;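 note: 100% = response to 3 µM Δ7-dafachronic acid high control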
DAX1 inh-2 – DAX1 (NR0B1) inhibitors, primary screen, cell-based, HEK293, Gal4-DAX1, luciferase luminescence; Nuclear receptor subfamily 0 group B member 1 (Homo sapiens), P51843; HEK293 Gal4-DAX1 luciferase reporter; inhibition, % at 6.75 µM; 0.99% of 340,000 active;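 active = inhibition above the mean over all tested compounds plus 3 SD, cut at about 4.2% in these data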;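 note: 0% = DAX1-transfected cells with DMSO and 100% = empty-vector control cells with DMSO; inhibition shows as a rise in luminescence from relieved DAX1 repression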
Target sequence (P51843 207-470 limits assumed): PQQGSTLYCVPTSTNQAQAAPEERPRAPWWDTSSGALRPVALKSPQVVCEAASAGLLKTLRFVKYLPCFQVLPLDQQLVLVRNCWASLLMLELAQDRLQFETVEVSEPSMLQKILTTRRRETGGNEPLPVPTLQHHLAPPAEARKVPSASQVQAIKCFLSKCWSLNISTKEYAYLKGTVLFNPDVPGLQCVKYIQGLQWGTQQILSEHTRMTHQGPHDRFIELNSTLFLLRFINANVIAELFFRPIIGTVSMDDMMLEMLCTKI
hgDAF12 conf – H. glycines DAF-12 receptor agonists, confirmation, cell-based, luminescence, HEK293, GAL4-LBD fusion; shares compounds with hgDAF12 agonist; HEK293 GAL4-hgDAF12 luciferase reporter, agonist mode; percent of butyrate response; activation, % at 6.8 µM; 80% of 3,300 active; AID 743050, 2013;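 active = mean activation over triplicate wells above the hit cutoff derived from the earlier primary screen, cut at about 11% in these data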;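 note: 0% = DMSO low control and 100% = 2 mM sodium butyrate high control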
LXRb DAF12 ctr – LXR agonists, Gal4 luciferase reporter, confirmation, counter-screen for hgDAF-12 agonist project, cell-based, luminescence, HEK293, H. glycines campaign; shares compounds with hgDAF12 agonist; 24 h; activation, % at 6.8 µM; 3,300 tested, under 10 active;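 active = mean activation of the triplicate above a set limit carried over from the primary screen, none filed active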
* hit, by the source's call; . = not tested or not shown. The list is not random: actives were taken first. Their share in the collection is about 4.1%.

SMILES	ssDAF-12 act	DAX1 inh-1	hgDAF12 agonist	hcDAF-12 act	DAX1 inh-2	hgDAF12 conf	LXRb DAF12 ctr
Cc1nc2cc(NC(=O)c3ccc(Cl)cc3)ccc2n1C	0	2	13*	4	0	16*	1
CCCCn1nnnc1C(c1ccccc1)N1CCN(c2ccccn2)CC1 (stereo not drawn)	-1	0	-1	-2	.	.	.
CN(C(=O)/C=C/c1ccccc1)C1CCS(=O)(=O)C1 (stereo not drawn)	-1	0	2	1	2	.	.
CCCc1cc(=O)oc2cc(C)cc(OCC(=O)N3C[C@H]4C[C@@H](C3)c3cccc(=O)n3C4)c12	-2	1	0	-1	.	.	.
CC(C)C(=O)N=c1sc2cc(F)cc(F)c2n1C	-1	0	-2	1	0	.	.
C[C@H](CO)N1C[C@H](C)[C@@H](CN(C)S(=O)(=O)c2cccc(F)c2)Oc2ncc(Br)cc2C1=O	-1	1	-3	-3	1	.	.
Cc1ccc(N=C2C(=O)Nc3ccccc32)cc1C	0	0	-2	-1	-1	.	.
COc1ccccc1Nc1nc(-c2cccc([N+](=O)[O-])c2)cs1	0	0	1	0	1	.	.
C[C@@H]1ON(C)[C@H]2C[C@H]3c4cc(-c5cc6ccccc6o5)ccc4CCN3C[C@@H]12	0	3.7*	13*	2	.	8	0
O=C(Nc1cccnc1)c1sc2cccc(F)c2c1Cl	-1	4.1*	17*	6.0*	1	15*	0
COC(=O)C1CN(Cc2cn(CCOC(C)=O)nn2)CCS(=O)(=O)N1Cc1ccc(C)cc1 (stereo not drawn)	-1	0	-4	-2	.	.	.
C=CCn1c(COc2ccc(C)cc2)nnc1SCC(=O)Nc1cc(Cl)cc(Cl)c1	-2	-2	-2	-2	.	.	.
O=C(NN=C1C2CC3CC1CC(Cl)(C3)C2)c1ccccn1	0	3	14*	6.2*	1	5	0
CCCOc1ccc(-c2csc(N)n2)cc1[N+](=O)[O-]	-1	0	6	1	2	.	.
C/C(=N\Nc1nccnc1Cl)c1ccc(O)cc1	1	2	16*	6.5*	0	11*	0
CC(C)N(C)c1ncnc2c1ncn2[C@H]1CN(C2CCCC2)C[C@@H](CO)O1	-1	0	-4	-1	.	.	.
COC(=O)C(Cc1c[nH]c2ccccc12)NC(=O)c1cccc(S(=O)(=O)N2CCCCC2)c1 (stereo not drawn)	-1	1	2	2	0	.	.
COC(=O)CC[C@H](/C=C/C(=O)OC(C)(C)C)Sc1ccc(C(C)(C)C)cc1	-1	-1	-1	-1	.	.	.
O=C(Nc1cccc(O)c1)c1cc(-c2cccs2)on1	0	3	15*	3	1	21*	0
CC(C)(C)OC(=O)NCCCc1ccc2c(c1)[C@]1(CCC[C@@H](OCc3ccccc3)[C@@H]1NC(=O)CCc1ccccc1)C(=O)N2Cc1ccccc1	0	0	6	-1	.	.	.
c1ccc(Cc2nnc(-c3ccccc3)o2)cc1	0	0	14*	2	4	10	0
CCCOc1ccc(N2C(=O)CC(N(CCc3ccc(OC)c(OC)c3)C(=S)Nc3ccccc3)C2=O)cc1 (stereo not drawn)	.	.	.	.	0	.	.
CCN(CC(=O)Nc1c(F)cccc1F)C(=O)c1ccc2c(=O)n3c(nc2c1)CCC3	-1	0	16*	0	1	2	0
C[C@H](CO)N1C[C@H](C)[C@@H](CN(C)Cc2ccccc2)Oc2ccc(NC(=O)CCCCCC(=O)Nc3ccccc3N)cc2C1=O	-1	2	16*	3	3	9	0
N=c1oc2ccc(Cl)cc2cc1C(=O)NC1CCCCCC1	0	0	0	4	1	.	.
SMILES	ssDAF-12 act	DAX1 inh-1	hgDAF12 agonist	hcDAF-12 act	DAX1 inh-2	hgDAF12 conf	LXRb DAF12 ctr
CC(=O)NCCC1CCCCN1C(=O)c1cc(COc2cc(C)ccc2C)on1 (stereo not drawn)	1	2	16*	5	1	13*	1
Cc1ccc(SCCC(=O)N2CCC(C(N)=O)CC2)cc1	-1	0	-1	1	1	.	.
CCOC(=O)c1ccc(NC(=O)C2CC3CCC2C3)cc1 (stereo not drawn)	0	3	14*	6.5*	.	17*	1
CC12CCC(C(=O)Nc3nc4ccccc4s3)(OC1=O)C2(C)C (stereo not drawn)	0	1	13*	3	0	5	0
Cc1cccc(-c2nsc(SCC(=O)NCC3CCCO3)n2)c1 (stereo not drawn)	-2	1	18*	0	-1	2	0
CC(/C=C/c1ccccc1F)=N\NC(=O)c1ccccc1	0	3	14*	2	3	10	0
O=[N+]([O-])c1cccc(-c2nnc(-c3ccccc3)o2)c1	-1	0	14*	3	0	16*	1
O=C(NC1CCCCCCC1)c1cc([N+](=O)[O-])ccc1Cl	-1	-1	2	0	0	.	.
C/C(N)=C(/C#N)C(=O)CSc1nnc(-c2ccc3c(c2)OCO3)o1	1.0*	5.9*	19*	6.0*	2	12*	1
Cc1cccc(C(=O)NCCN(C)C)c1	-1	0	0	1	1	.	.
Nn1c(SCc2ccccc2)nc2c(cnn2-c2ccccc2)c1=O	-1	1	2	2	0	.	.
O=C(CSc1nnc(-c2ccc(Cl)cc2)n1-c1ccccc1)NN=Cc1c[nH]c2ccccc12	-2	0	-1	1	.	.	.
C/C(=N/NC(=O)c1ccccc1)C1=C(O)CC(C)(C)CC1=O	-1	2	14*	3	2	3	0
O=C(COC(=O)c1ccccc1Cc1ccccc1)Nc1ccc(SC(F)F)cc1	0	3	14*	3	1	17*	1
COc1ccc(N2C(=O)C3CC(C)=C(C)CC3C2=O)c(OC)c1 (stereo not drawn)	-1	0	1	0	-1	.	.
O=C1C(NC(=O)N2c3ccccc3C=Cc3ccccc32)CCCCN1Cc1ccc(Cl)cc1 (stereo not drawn)	-2	-1	-3	-1	.	.	.
CCS(=O)(=O)N1Cc2cc(C(=O)NCC3CC3)nc(-c3cccc(-c4cccnc4)c3)c2[C@@H]1CCO	-1	-4	-3	-1	.	.	.
O=C(N/N=C\c1cccc(Cl)c1)c1n[nH]c2c1CCCC2	-1	3	14*	2	1	11*	1
